Laboratory results taken from PubChem BioAssay (NCI).
This is part of a sample that, as a whole, favours compounds with a hit. Of some 79,000 tested, about 15% had one in any assay. Unmarked numbers belong to inactive results. Active and inactive are the calls of the source. Cut-off read from the data, not from the text of the source: active = growth inhibition above about 70%; inactive = the rest.

Columns and labels:
[1] = NCI Yeast Anticancer Drug Screen. Data for the rad50 strain (AID 155);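 note: 0% = growth of vehicle-only cultures of the same strain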; conditions: S. cerevisiae rad50 strain growth inhibition, stronger effect = higher value
Method in brief: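 DNA repair mutant yeast, compound exposure, growth read-out; inhibition is taken relative to vehicle.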

[2] = NCI Yeast Anticancer Drug Screen. Data for the mec2-1 strain (AID 157); conditions: S. cerevisiae mec2-1 strain, stronger effect = higher value
Method in brief: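 mec2-1 yeast strain, carrying an alteration in DNA damage repair or cell cycle control, was exposed to compounds; growth inhibition was measured relative to vehicle-treated controls.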

[3] = NCI Yeast Anticancer Drug Screen. Data for the sgs1 mgt1 strain (AID 161);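 note: 0% = growth of cultures given vehicle only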; conditions: S. cerevisiae sgs1 mgt1 strain, stronger effect = higher value
Method in brief: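 This yeast growth screen uses a strain with defined DNA-repair lesions; compound-treated growth is compared with vehicle-treated growth.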

[4] = NCI Yeast Anticancer Drug Screen. Data for the cln2 rad14 strain (AID 165);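 note: 0% = growth equal to vehicle treated cultures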; conditions: S. cerevisiae cln2 rad14 strain, stronger effect = higher value
Method in brief: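 Yeast carrying cln2 and rad14 alterations (cell cycle control and DNA damage repair) were exposed to compounds. Growth inhibition was measured against vehicle-treated controls.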

[5] = NCI Yeast Anticancer Drug Screen. Data for the bub3 strain (AID 167); conditions: S. cerevisiae bub3 mutant strain, stronger effect = higher value
Method in brief: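 In this screen, a yeast mutant lacking normal mitotic checkpoint function is challenged with compound. Relative growth versus vehicle gives the inhibition value.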

[6] = NCI Yeast Anticancer Drug Screen. Data for the mlh1 rad18 strain (AID 175); conditions: S. cerevisiae mlh1 rad18 strain growth inhibition, stronger effect = higher value
Method in brief: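 Growth inhibition of the yeast strain was measured after compound exposure and expressed relative to vehicle-treated controls. The strain carries defined defects in DNA damage repair.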

[7] = at 5.0 µM (retest, dose inferred, filed as 0.5)
[8] = at 50.0 µM (retest, dose inferred, filed as 5.0)

| Compound | growth inhibition [1, 7] | growth inhibition [1, 8] | growth inhibition ([1]; at 50.0 µM) | growth inhibition [2, 7] | growth inhibition [2, 8] | growth inhibition ([2]; at 50.0 µM) | growth inhibition [3, 7] | growth inhibition [3, 8] | growth inhibition ([3]; at 50.0 µM) | growth inhibition [4, 7] | growth inhibition [4, 8] | growth inhibition ([4]; at 50.0 µM) | growth inhibition [5, 7] | growth inhibition [5, 8] | growth inhibition ([5]; at 50.0 µM) | growth inhibition [6, 7] | growth inhibition [6, 8] | growth inhibition ([6]; at 50.0 µM) |
| --- | --- | --- | --- | --- | --- | --- | --- | --- | --- | --- | --- | --- | --- | --- | --- | --- | --- | --- |
| CC(=O)Nc1ccccc1C(O)(c1ccccc1)c1ccccc1 | -2% | 0% | 14.4% | -5% | -2% | 35.2% | -5% | 1% | 16.4% | 2% | -2% | 9.45% | -2% | 2% | 14.7% | -5% | 1% | -31.2% |
| O=S1(=O)c2ccccc2C(O)(c2ccccc2)c2cc3ccccc3n21 (centres undefined) | 9% | 95% (active) | 95.8% (active) | 9% | 96% (active) | 95.5% (active) | 12% | 97% (active) | 94.2% (active) | 9% | 95% (active) | 94.9% (active) | 5% | 96% (active) | 94.3% (active) | 8% | 95% (active) | 95.5% (active) |
| CC(C)SC(=S)Nc1cc(Cl)c(Cl)cc1Cl | 7% | 85% (active) | 99.5% (active) | 6% | 86% (active) | 99.5% (active) | 10% | 98% (active) | 99.5% (active) | -14% | 91% (active) | 99.3% (active) | -4% | 49% | 98.9% (active) | 1% | 92% (active) | 99.3% (active) |
| S=c1c2ccccc2[nH]c2ccccc12 | -3% | 86% (active) | 89.2% (active) | -6% | 62% | 63% | -2% | 83% (active) | 60.6% | -7% | 46% | 75.3% (active) | 8% | 33% | 88.8% (active) | -5% | 88% (active) | 85.5% (active) |
| CCCCCCCCc1cc[n+](C2=C([O-])c3ccccc3C(=O)C2=O)cc1 | 99% (active) | 97% (active) | 98.8% (active) | 100% (active) | 93% (active) | 98.2% (active) | 100% (active) | 98% (active) | 99% (active) | 99% (active) | 95% (active) | 98.5% (active) | 99% (active) | 99% (active) | 98.8% (active) | 100% (active) | 99% (active) | 98.2% (active) |
| C=C(CN(C)C)C(=O)c1ccccc1 | -5% | 4% | 56.6% | 8% | 41% | 65% | 8% | 17% | 56% | -26% | 12% | 9.55% | -20% | 19% | 77.7% (active) | -4% | 17% | 74.8% (active) |
| c1csc(-c2nnc(C34CC5CC(CC(C5)C3)C4)o2)c1 | -31% | 93% (active) | 61.5% | -12% | 95% (active) | 55.3% | -24% | 97% (active) | 83.3% (active) | -2% | 76% (active) | 7.3% | -10% | 98% (active) | 86.3% (active) | -12% | 98% (active) | 65.3% |
| O=C1OC(c2ccccc2)=N/C1=C\c1ccc(Oc2ccc(Cl)c(Cl)c2)cc1 | 8% | 8% | 69.4% | 14% | 14% | 61.5% | 0% | 0% | 74.8% (active) | -2% | -2% | 46% | -1% | -1% | 69.7% | -4% | -4% | 52.4% |
| S=C1NCCNC(=S)SS1 | 40% | 97% (active) | 93% (active) | 8% | 99% (active) | 77.6% (active) | 15% | 97% (active) | 48.5% | 7% | 98% (active) | 20.2% | 10% | 99% (active) | 98.8% (active) | 14% | 99% (active) | 44.5% |
| Cc1ccc(S(=O)(=O)NNC(=O)c2sc(-c3nc(C)c(C(=O)NNS(=O)(=O)c4ccc(C)cc4)s3)nc2C)cc1 | 2% | 98% (active) | 7.3% | 2% | 99% (active) | 8% | 5% | 99% (active) | 83.5% (active) | 8% | 98% (active) | -43.5% | 8% | 98% (active) | 14.3% | 2% | 98% (active) | 15% |
| O=C(CNc1ccc([N+](=O)[O-])cc1)Nn1c(-c2ccccc2)nc2ccccc2c1=O | 18% | 23% | 82.1% (active) | 3% | 26% | 70.5% (active) | 6% | 25% | 72.7% (active) | 11% | 19% | 38.8% | 4% | 54% | 91.8% (active) | 2% | 28% | 85.4% (active) |
| Cc1ccc2[nH]c3c(c2c1)CCC/C3=N/N=C(N)N | 26% | 93% (active) | 63% | 14% | 100% (active) | 83% (active) | 24% | 99% (active) | 90.8% (active) | 22% | 99% (active) | 91% (active) | 21% | 99% (active) | 89.2% (active) | 29% | 97% (active) | 90.8% (active) |
| CSCCOC(=O)c1cc(NC(=S)c2ccoc2C)ccc1Cl | 13% | 78% (active) | 82.5% (active) | -8% | 78% (active) | 68.9% | 10% | 85% (active) | 66.4% | 14% | 83% (active) | 67% | 17% | 88% (active) | 73.9% (active) | -7% | 85% (active) | 63% |
| CN(C)c1ccc(/C=C/c2ccnc3ccccc23)cc1Cl | 23% | 95% (active) | -10.1% | 4% | 97% (active) | -4.1% | 0% | 97% (active) | 66.8% | -6% | 94% (active) | -12.6% | 2% | 97% (active) | 29.4% | -3% | 95% (active) | 5.25% |
| CC(NNC(=S)N1CCCC1)c1cc2ccccc2cn1 (centres undefined) | 30% | 99% (active) | 89.2% (active) | 38% | 99% (active) | 90.8% (active) | 62% | 98% (active) | 90.8% (active) | 66% | 96% (active) | 90.3% (active) | 64% | 98% (active) | 88.2% (active) | 34% | 98% (active) | 92.2% (active) |
| CCOc1ccccc1C(=O)OCc1ccccc1 | -7% | 8% | 10.1% | -9% | 4% | 0.65% | -1% | 19% | 18.9% | 23% | -22% | 15.2% | 4% | -20% | 6.2% | -19% | 21% | 1.55% |
| CCOC(CCl)Oc1c(C(C)C)cc(C(C)C)c(Cl)c1C (centres undefined) | 0% | 20% | 97.5% (active) | -1% | 57% | 96.7% (active) | 1% | 49% | 97.7% (active) | 4% | 26% | 96.7% (active) | -3% | 19% | 97.3% (active) | -1% | 27% | 95% (active) |
| CC/C(C)=N/OC(=O)Nc1ccccc1 | 5% | 0% | 39.1% | -22% | 5% | 17.2% | 2% | 20% | 64.7% | 5% | 8% | 11.2% | -74% | 2% | 0.05% | 1% | 14% | 34% |
